PubChem BioAssay AID1159580 (chemical genetic matrix, 2015)
Where “and” joins values, the source holds several entries; their conditions need not be identical. Equal entries are not always repeated. The whole screen tested about 5,500 compounds, of which about 2,000 (36%) were called active. Inconclusive results (about 18%) are left out. Rule as the data show it: active = normalized growth mostly below about 0.91 (no sharp cut-off); inconclusive = no clear call, values can overlap the other calls; inactive = mostly above about 0.92. Some of the results follow.

Test: chemical genetic growth profiling, strain panel (AID 1159580);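 also: tested at 20 µM; growth read once vehicle control cultures reached saturation at 30 °C; 1 = growth at the plate median or of vehicle wells; lower values mean less growth of the strain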
Settings: growth OD

Measured: normalized growth

CC1(C)NC(=O)N(c2ccc([N+](=O)[O-])c(C(F)(F)F)c2)C1=O
inactive: S. cerevisiae deletion strains, locus YJR075W, strain HOC1, active compounds read low 1.01 | S. cerevisiae deletion strains, locus YKL009W, strain mrt4, active compounds read low 0.969 | S. cerevisiae deletion strains, locus YKL068W, active compounds read low 0.992 | S. cerevisiae deletion strains, locus YKL085W, strain MDH1 (second series), active compounds read low 0.988 | S. cerevisiae deletion strains, locus YKL085W, strain MDH1, active compounds read low 0.988 | S. cerevisiae deletion strains, locus YKL160W, strain elf1, active compounds read low 0.988 | S. cerevisiae deletion strains, locus YKL190W, strain CNB1, active compounds read low 1.01 | S. cerevisiae deletion strains, locus YKR001C, strain vps1, active compounds read low 0.975 | S. cerevisiae deletion strains, locus YKR026C, strain gcn3, active compounds read low 0.984 | S. cerevisiae deletion strains, locus YKR091W, strain srl3, active compounds read low 0.989 | S. cerevisiae deletion strains, locus YLL001W, strain dnm1, active compounds read low 0.986 | S. cerevisiae deletion strains, locus YLL026W, active compounds read low 0.98 | S. cerevisiae deletion strains, locus YLL041C, strain sdh2, active compounds read low 0.988 | S. cerevisiae deletion strains, locus YLR027C, strain aat2, active compounds read low 0.986 | S. cerevisiae deletion strains, locus YLR039C, strain RIC1, active compounds read low 0.984 | S. cerevisiae deletion strains, locus YLR058C, strain SHM2, active compounds read low 1.02 | S. cerevisiae deletion strains, locus YLR102C, strain apc9, active compounds read low 0.965 | S. cerevisiae deletion strains, locus YLR113W, strain HOG1, active compounds read low 1.03 | S. cerevisiae deletion strains, locus YLR221C, strain rsa3, active compounds read low 0.98 | S. cerevisiae deletion strains, locus YLR258W, strain gsy2, active compounds read low 0.984 | S. cerevisiae deletion strains, locus YLR262C, strain YPT6 (second series), active compounds read low 0.94 | S. cerevisiae deletion strains, locus YLR262C, strain YPT6, active compounds read low 0.988 | S. cerevisiae deletion strains, locus YLR268W, strain sec22, active compounds read low 0.974 | S. cerevisiae deletion strains, locus YLR320W, strain mms22, active compounds read low 0.995 | S. cerevisiae deletion strains, locus YLR330W, strain CHS5, active compounds read low 1.01 | S. cerevisiae deletion strains, locus YLR342W, strain FKS1 (second series), active compounds read low 1.03 | S. cerevisiae deletion strains, locus YLR342W, strain FKS1, active compounds read low 0.983 | S. cerevisiae deletion strains, locus YLR357W, strain rsc2, active compounds read low 0.98 | S. cerevisiae deletion strains, locus YLR370C, strain arc18, active compounds read low 0.971 | S. cerevisiae deletion strains, locus YLR371W, strain rom2, active compounds read low 0.98 | S. cerevisiae deletion strains, locus YLR384C, strain iki3, active compounds read low 0.989 | S. cerevisiae deletion strains, locus YLR418C, strain cdc73, active compounds read low 0.942 | S. cerevisiae deletion strains, locus YML016C, strain PPZ1, active compounds read low 1.02 | S. cerevisiae deletion strains, locus YML032C, strain rad52, active compounds read low 0.986 | S. cerevisiae deletion strains, locus YML120C, strain ndi1, active compounds read low 0.991 | S. cerevisiae deletion strains, locus YML124C, strain tub3, active compounds read low 0.981 | S. cerevisiae deletion strains, locus YMR058W, strain fet3, active compounds read low 0.987 | S. cerevisiae deletion strains, locus YMR078C, strain ctf18, active compounds read low 0.988 | S. cerevisiae deletion strains, locus YMR125W, strain sto1, active compounds read low 0.972 | S. cerevisiae deletion strains, locus YMR129W, active compounds read low 0.986 | S. cerevisiae deletion strains, locus YMR205C, strain PFK2, active compounds read low 0.972 | S. cerevisiae deletion strains, locus YMR223W, strain ubp8, active compounds read low 0.983 | S. cerevisiae deletion strains, locus YMR231W, strain pep5, active compounds read low 0.981 | S. cerevisiae deletion strains, locus YMR263W, strain SAP30, active compounds read low 1 | S. cerevisiae deletion strains, locus YMR307W, strain GAS1, active compounds read low 1.01 and 0.988 | S. cerevisiae deletion strains, locus YNL067W, strain RPL9B, active compounds read low 0.987 | S. cerevisiae deletion strains, locus YNL071W, strain lat1, active compounds read low 0.996 | S. cerevisiae deletion strains, locus YNL128W, strain TEP1, active compounds read low 1 | S. cerevisiae deletion strains, locus YNL153C, strain GIM3, active compounds read low 1.01 | S. cerevisiae deletion strains, locus YNL175C, strain NOP13, active compounds read low 0.979 | S. cerevisiae deletion strains, locus YNL183C, strain NPR1, active compounds read low 0.946 | S. cerevisiae deletion strains, locus YNL197C, strain WHI3, active compounds read low 0.968 | S. cerevisiae deletion strains, locus YNL209W, strain ssb2, active compounds read low 0.988 | S. cerevisiae deletion strains, locus YNL224C, strain SQS1, active compounds read low 0.991 | S. cerevisiae deletion strains, locus YNL233W, strain BNI4, active compounds read low 1.01 | S. cerevisiae deletion strains, locus YNL248C, strain rpa49, active compounds read low 0.98 | S. cerevisiae deletion strains, locus YNL250W, strain rad50, active compounds read low 0.987 | S. cerevisiae deletion strains, locus YNL271C, strain bni1, active compounds read low 0.966 | S. cerevisiae deletion strains, locus YNL298W, strain CLA4, active compounds read low 0.975 | S. cerevisiae deletion strains, locus YNL307C, strain MCK1, active compounds read low 0.98 | S. cerevisiae deletion strains, locus YNL322C, strain KRE1 (second series), active compounds read low 0.991 | S. cerevisiae deletion strains, locus YNL322C, strain KRE1, active compounds read low 1.01 and 0.995 | S. cerevisiae deletion strains, locus YNR049C, strain mso1, active compounds read low 0.984 | S. cerevisiae deletion strains, locus YNR052C, strain pop2, active compounds read low 0.977 | S. cerevisiae deletion strains, locus YOL006C, strain TOP1, active compounds read low 0.959 | S. cerevisiae deletion strains, locus YOL012C, strain htz1 0.756 | S. cerevisiae deletion strains, locus YOL147C, strain pex11, active compounds read low 0.976 | S. cerevisiae deletion strains, locus YOR001W, strain rrp6, active compounds read low 0.989 | S. cerevisiae deletion strains, locus YOR061W, strain CKA2, active compounds read low 1.01 | S. cerevisiae deletion strains, locus YOR069W, strain VPS5, active compounds read low 1.01 | S. cerevisiae deletion strains, locus YOR070C, strain gyp1, active compounds read low 0.987 | S. cerevisiae deletion strains, locus YOR080W, strain dia2, active compounds read low 0.987 | S. cerevisiae deletion strains, locus YOR083W, strain WHI5 (second series), active compounds read low 0.979 | S. cerevisiae deletion strains, locus YOR083W, strain WHI5, active compounds read low 0.99 | S. cerevisiae deletion strains, locus YOR106W, strain vam3, active compounds read low 0.981 | S. cerevisiae deletion strains, locus YOR136W, strain idh2, active compounds read low 0.977 | S. cerevisiae deletion strains, locus YOR144C, strain elg1, active compounds read low 0.976 | S. cerevisiae deletion strains, locus YOR184W, strain ser1, active compounds read low 0.975 | S. cerevisiae deletion strains, locus YOR231W, strain MKK1, active compounds read low 1.01 | S. cerevisiae deletion strains, locus YOR265W, strain rbl2, active compounds read low 0.987 | S. cerevisiae deletion strains, locus YOR270C, strain vph1, active compounds read low 0.974 | S. cerevisiae deletion strains, locus YOR290C, strain snf2, active compounds read low 0.996 | S. cerevisiae deletion strains, locus YOR316C, strain cot1, active compounds read low 0.99 | S. cerevisiae deletion strains, locus YPL051W, strain arl3, active compounds read low 0.985 | S. cerevisiae deletion strains, locus YPL055C, strain LGE1, active compounds read low 1.01 and 0.996 | S. cerevisiae deletion strains, locus YPL078C, strain atp4, active compounds read low 0.978 | S. cerevisiae deletion strains, locus YPL106C, strain sse1, active compounds read low 0.962 | S. cerevisiae deletion strains, locus YPL240C, strain hsp82, active compounds read low 0.987 | S. cerevisiae deletion strains, locus YPL241C, strain CIN2, active compounds read low 1.01 and 0.997 | S. cerevisiae deletion strains, locus YPL256C, strain CLN2, active compounds read low 0.996 | S. cerevisiae deletion strains, locus YPR119W, strain clb2, active compounds read low 0.969 | S. cerevisiae deletion strains, locus YPR141C, strain kar3, active compounds read low 0.99 | S. cerevisiae deletion strains, locus YPR163C, strain tif3, active compounds read low 0.979 | S. cerevisiae deletion strains, locus YPR167C, strain met16, active compounds read low 0.975 | S. cerevisiae deletion strains, strain wtn01, active compounds read low 0.969 | S. cerevisiae strains, strain wild type, active compounds read low 1
